Among the data in paper PMC12820563, “FoxP3 forms a head-to-head dimer in vivo and stabilizes its multimerization on adjacent microsatellites” are binding signal values, retold here.

In all, about 16,000 sequences were measured (“rpm ratio (pull-down/input)”: median about 0.94, highest 2% from about 1.7 on). This is one part of a sample in which the highest values are shown more often than they occur.

In this test the target is T1, MBP-FoxP1dN (Mus musculus, UniProt P58462 326-579).
T1 sequence: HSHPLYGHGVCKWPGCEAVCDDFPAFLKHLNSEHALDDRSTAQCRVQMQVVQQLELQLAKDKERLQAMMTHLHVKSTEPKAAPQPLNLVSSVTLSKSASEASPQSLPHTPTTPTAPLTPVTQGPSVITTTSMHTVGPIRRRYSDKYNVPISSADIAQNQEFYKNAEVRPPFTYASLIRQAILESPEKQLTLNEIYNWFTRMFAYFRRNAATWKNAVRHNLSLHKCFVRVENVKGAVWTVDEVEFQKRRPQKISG
Briefly: PD-seq (MBP pull-down with sequencing); 20 mM Tris-HCl pH 7.5, 100 mM NaCl, 1.5 mM MgCl2, 0.4 uM protein, 0.1 uM dsDNA library, 30 min, room temperature, amylose pull-down; high values mean tight binding. The conditions noted are these: protein: recombinant; tags: His6-MBP; chain copies: 2; dsDNA, one strand shown. In outline:
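Binding is given as reads-per-million enrichment, pull-down over input, with replicates pooled. The bait was an N-terminus-lacking mouse FoxP3 or FoxP1 fragment with a His6-MBP tag, expressed in E. coli and used at 0.4 µM with 0.1 µM Klenow-filled degenerate double-stranded DNA library for 30 min at room temperature in Tris pH 7.5 buffer with NaCl and MgCl2. Amylose resin pull-down with three washes was followed by proteinase K release, PCR barcoding and Illumina sequencing.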
For the sequence “GATGATTGTTCTCCCAGCTGATGAATTATATCAATCGAGTAAACAAATTTTCCTAATCTTTCTGTTCAAGCGCCATCTAC”, the binding signal was 1.16 RPM ratio (pull-down/input). The value for “GATGATTGTTCTCCCAGCTGATGAATTGCAAATATCGAGTAAACAAATTTTCCTAATCTTTCTGTTCAAGCGCCATCTAC” was 1.85 RPM ratio (pull-down/input); that for “GATGATTGTTCTCCCAGCTGATGAATTGATCTATTCGAGTAAACAAATTTTCCTAATCTTTCTGTTCAAGCGCCATCTAC” was 1.15 RPM ratio (pull-down/input). The value for “GATGATTGTTCTCCCAGCTGATGAATTAAACATATCGAGTAAACAAATTTTCCTAATCTTTCTGTTCAAGCGCCATCTAC” was 1.4 RPM ratio (pull-down/input); that for “GATGATTGTTCTCCCAGCTGATGAATTGACATAATCGAGTAAACAAATTTTCCTAATCTTTCTGTTCAAGCGCCATCTAC” was 1.63 RPM ratio (pull-down/input); that for “GATGATTGTTCTCCCAGCTGATGAATTGTTGCTGTCGAGTAAACAAATTTTCCTAATCTTTCTGTTCAAGCGCCATCTAC” was 2 RPM ratio (pull-down/input). The value for “GATGATTGTTCTCCCAGCTGATGAATTACTGATGTCGAGTAAACAAATTTTCCTAATCTTTCTGTTCAAGCGCCATCTAC” was 1.37 RPM ratio (pull-down/input); that for “GATGATTGTTCTCCCAGCTGATGAATTCGCATAATCGAGTAAACAAATTTTCCTAATCTTTCTGTTCAAGCGCCATCTAC” was 1.22 RPM ratio (pull-down/input). For “GATGATTGTTCTCCCAGCTGATGAATTCATGTTGTCGAGTAAACAAATTTTCCTAATCTTTCTGTTCAAGCGCCATCTAC”, the binding signal was 2.26 RPM ratio (pull-down/input). “GATGATTGTTCTCCCAGCTGATGAATTGCTGATTTCGAGTAAACAAATTTTCCTAATCTTTCTGTTCAAGCGCCATCTAC”: the binding signal is 1.31 RPM ratio (pull-down/input). The figure for “GATGATTGTTCTCCCAGCTGATGAATTACAGCAATCGAGTAAACAAATTTTCCTAATCTTTCTGTTCAAGCGCCATCTAC” is 1.28 RPM ratio (pull-down/input); for “GATGATTGTTCTCCCAGCTGATGAATTTGTTGGGTCGAGTAAACAAATTTTCCTAATCTTTCTGTTCAAGCGCCATCTAC” it is 1.56 RPM ratio (pull-down/input). As to “GATGATTGTTCTCCCAGCTGATGAATTGCGTACCTCGAGTAAACAAATTTTCCTAATCTTTCTGTTCAAGCGCCATCTAC”, the binding signal was 1.09 RPM ratio (pull-down/input). For the sequence “GATGATTGTTCTCCCAGCTGATGAATTATCCATTTCGAGTAAACAAATTTTCCTAATCTTTCTGTTCAAGCGCCATCTAC”, the binding signal was 0.915 RPM ratio (pull-down/input). The figure for “GATGATTGTTCTCCCAGCTGATGAATTCATGTTATCGAGTAAACAAATTTTCCTAATCTTTCTGTTCAAGCGCCATCTAC” is 1.78 RPM ratio (pull-down/input); for “GATGATTGTTCTCCCAGCTGATGAATTAGTCACCTCGAGTAAACAAATTTTCCTAATCTTTCTGTTCAAGCGCCATCTAC” it is 0.877 RPM ratio (pull-down/input). The value for “GATGATTGTTCTCCCAGCTGATGAATTGTATTAGTCGAGTAAACAAATTTTCCTAATCTTTCTGTTCAAGCGCCATCTAC” was 1.3 RPM ratio (pull-down/input); that for “GATGATTGTTCTCCCAGCTGATGAATTAGTAACATCGAGTAAACAAATTTTCCTAATCTTTCTGTTCAAGCGCCATCTAC” was 1.45 RPM ratio (pull-down/input); that for “GATGATTGTTCTCCCAGCTGATGAATTGATTACATCGAGTAAACAAATTTTCCTAATCTTTCTGTTCAAGCGCCATCTAC” was 1.58 RPM ratio (pull-down/input).

On to “GATGATTGTTCTCCCAGCTGATGAATTGTGTTGGTCGAGTAAACAAATTTTCCTAATCTTTCTGTTCAAGCGCCATCTAC”, for which the binding signal is 1.92 RPM ratio (pull-down/input).

Turning to “GATGATTGTTCTCCCAGCTGATGAATTGAAAGCATCGAGTAAACAAATTTTCCTAATCTTTCTGTTCAAGCGCCATCTAC”, the binding signal was 1.2 RPM ratio (pull-down/input). For the sequence “GATGATTGTTCTCCCAGCTGATGAATTTGAGCTCTCGAGTAAACAAATTTTCCTAATCTTTCTGTTCAAGCGCCATCTAC”, the binding signal was 0.775 RPM ratio (pull-down/input). Take “GATGATTGTTCTCCCAGCTGATGAATTATCTGAATCGAGTAAACAAATTTTCCTAATCTTTCTGTTCAAGCGCCATCTAC”: the binding signal is 0.99 RPM ratio (pull-down/input). The figure for “GATGATTGTTCTCCCAGCTGATGAATTATGTGTTTCGAGTAAACAAATTTTCCTAATCTTTCTGTTCAAGCGCCATCTAC” is 1.51 RPM ratio (pull-down/input); for “GATGATTGTTCTCCCAGCTGATGAATTTCTAATATCGAGTAAACAAATTTTCCTAATCTTTCTGTTCAAGCGCCATCTAC” it is 1.09 RPM ratio (pull-down/input).

Take “GATGATTGTTCTCCCAGCTGATGAATTGTGTATTTCGAGTAAACAAATTTTCCTAATCTTTCTGTTCAAGCGCCATCTAC”: the binding signal was 1.75 RPM ratio (pull-down/input). “GATGATTGTTCTCCCAGCTGATGAATTGTTTGCCTCGAGTAAACAAATTTTCCTAATCTTTCTGTTCAAGCGCCATCTAC”: the binding signal was 1.96 RPM ratio (pull-down/input).

On to “GATGATTGTTCTCCCAGCTGATGAATTGATAGCTTCGAGTAAACAAATTTTCCTAATCTTTCTGTTCAAGCGCCATCTAC”, for which the binding signal is 0.923 RPM ratio (pull-down/input).

Turning to “GATGATTGTTCTCCCAGCTGATGAATTGTTGTGGTCGAGTAAACAAATTTTCCTAATCTTTCTGTTCAAGCGCCATCTAC”, the binding signal is 2.1 RPM ratio (pull-down/input).

As for “GATGATTGTTCTCCCAGCTGATGAATTCCTGATGTCGAGTAAACAAATTTTCCTAATCTTTCTGTTCAAGCGCCATCTAC”, the binding signal is 1.08 RPM ratio (pull-down/input). The figure for “GATGATTGTTCTCCCAGCTGATGAATTGTTTACGTCGAGTAAACAAATTTTCCTAATCTTTCTGTTCAAGCGCCATCTAC” is 2.79 RPM ratio (pull-down/input); for “GATGATTGTTCTCCCAGCTGATGAATTTTGTTTCTCGAGTAAACAAATTTTCCTAATCTTTCTGTTCAAGCGCCATCTAC” it is 1.71 RPM ratio (pull-down/input). The value for “GATGATTGTTCTCCCAGCTGATGAATTCTGTACATCGAGTAAACAAATTTTCCTAATCTTTCTGTTCAAGCGCCATCTAC” was 1.09 RPM ratio (pull-down/input); that for “GATGATTGTTCTCCCAGCTGATGAATTGGACGTGTCGAGTAAACAAATTTTCCTAATCTTTCTGTTCAAGCGCCATCTAC” was 0.855 RPM ratio (pull-down/input); that for “GATGATTGTTCTCCCAGCTGATGAATTGTTGGTTTCGAGTAAACAAATTTTCCTAATCTTTCTGTTCAAGCGCCATCTAC” was 1.89 RPM ratio (pull-down/input).
